Experimental data published in the supplement of paper PMC11417369.
± gives the standard deviation of the averaged measurements. Whole data set: some 25,000 sequences, median “ln(normalized median fluorescence intensity)” near 7.9, cut for the highest 2% near 11. This excerpt belongs to a sample that is enriched for the highest values.

system: PfAP2-I AP2 domain 3 (GST-tagged); assay: gcPBM binding intensity (ln(normalized median fluorescence intensity)); higher = stronger DNA binding
Procedure, shortened: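 Alexa488 anti-GST antibody, scanned at 488 nm, detected GST-tagged P. falciparum DNA-binding domains that had been expressed in E. coli and incubated for 1 h on an Agilent 4 × 180k array. The array carried primer-extended double-stranded 36-bp intergenic genomic probes and negative controls. Binding intensity is the highest Masliner-normalised natural-log median intensity across replicate spots of either orientation of each probe.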

Sequence	gcPBM binding intensity (ln)
AGCTACAAAAATTAATATATATATGTATAGTTATAC [TGCATGCA_negctrl_site531]	7.38 ± 0.59
TATTTTATATAAAGGTGTACTTATACAAAAATATAT [XGTACX_site7435]	8.14 ± 0.28
TCCTTATATTTGCACACACACACAAGAAAATGAAAA [CACACA_site6613]	10.3 ± 0.54
TTTTTTCTTAAAATTTGTACATAGTGCAATTTTTTT [XGTACX_site5509]	9.5 ± 0.69
AAATACCTGATATATACACACTATGTTTTTCTTTTT [CACACA_site6680]	7.77 ± 0.81
TAAATGAAAATATGTACACACTTGAAAACTTTTATG [CACACA_site7388]	7.84 ± 0.45
GGAAAAAATATATGCACACCCCCCAAAAAAAAAAAA [CACACA_site2222]	10.6 ± 0.2
GTGTGGTTACAGACACGAACACATTTTTTAAATATT [CACACA_negctrl_site83]	7.83 ± 0.28
AAAATAAATAAATATACACACCATATATATATTTTT [CACACA_site5573]	7.61 ± 0.39
TTTATTTAAAATAAGTGTACTAGAAAAATTAAGCAG [XGTACX_site4982]	8.55 ± 0.16
TATGTATTTTTATGCACACATGCGTGGCTTATATAA [CACACA_site387]	10.9 ± 0.13
ATAAAATAAAGGAAAAATATTAAGTTTTAAGAAAAT [CACACA_negctrl_site1066]	7.6 ± 0.76
TGGTTATTTATCTTTATTATAAATATTTACAAATAA [CACACA_negctrl_site1773]	7.61 ± 0.38
GTATATCATTTTGGGGTGCTTAAAAATAATGAATAC	10.4 ± 0.46
TTCTTATTTAATGTATCACACACGAGAATAAAAAAT [CACACA_site8992]	7.98 ± 0.48
AAATTAGACTATAATACACACATAAAAAAAAAATCA [CACACA_site7672]	7.79 ± 0.4
TGAGCACAAATACAGGTGCATATAAAATATATGACG	10.3 ± 0.3
TTAACTTTTTTATATGCACACATAAACAAGGATATA [CACACA_site8932]	9.57 ± 0.3
TTAATATAGGGAAAAAAAAGAAAATCGAAAATGTGT [CACACA_negctrl_site834]	8 ± 0.75
AATAATAAAAATATTGTGCACTTGTATATTTATTAT [GTGCAC_site9963]	11 ± 0.11
ATCATCTTTATTCAAGTGCACTGAAAATTTTTTATA [GTGCAC_site9801]	11.1 ± 0.32
GTGGTATAAATTTTATGTACTTAATAACTCATTAAT [XGTACX_site5555]	7.79 ± 0.28
AATAAATACTAAATGGTGCAAAATTTTTTAACACTG	10.8 ± 0.42
ATACATATATGTGTGTGTACATAAATGTATATATTT [XGTACX_site6242]	7.93 ± 0.38

Sequence	gcPBM binding intensity (ln)
TTCATATATTATTATGCATGTTCATAAATTATCTAA [TGCATGCA_site896]	7.88 ± 0.58
AATAACTATATATGTGTGCACAAAAATTTGACATAA	10.7 ± 0.049
TATAATATAATATATGCACACAAATATGTATATATG [CACACA_site8664]	8.86 ± 0.085
TTTTGATTAAGTGAATTTTTTTATTTATATAAATAT [TGCATGCA_negctrl_site479]	7.54 ± 0.56
CACTAAAAGAAACACACACACACACCCATATATATA [CACACA_site4151]	8.44 ± 0.75
TCGTGGTTTTAATAAGTGCGCAATTTAAATATTTTT	9.31 ± 0.18
ATATAAAACTAATTTCTTTTTCTCCTTTTATTTTGT [CACACA_negctrl_site1251]	7.8 ± 0.59
TAGGCGTTTAATAAAAGTACCCACACATATATTATT [XGTACX_site1932]	7.68 ± 0.49
CATTATAAAAAATAAAAAAGAAATAATTGTATATGC [CACACA_negctrl_site478]	7.77 ± 0.68
ATACTAACATTTTTTTGTACATATAACTATAAAATA [XGTACX_site1033]	8.09 ± 0.47
AGTATACATTCATTTTGTACTCAATGATTTGATAAC [XGTACX_site6787]	7.63 ± 0.42
TCTATTAATTAATATACACACATTATATATATATAT [CACACA_site8815]	9.375 ± 0.049
ATATCGTGTGCATTAACACACATTTATTTGAATAAA [CACACA_site7162]	10.9 ± 0.5
AAAAAAAAAAAATTATGTACATATTATATATAATGG [XGTACX_site2885]	7.77 ± 0.45
TTTTTACTATAAGGGGAAAAAAAAAAAAATAATATA [XGTACX_negctrl_site279]	7.78 ± 0.28
ATATATATATATATATGTACATATTGTATTAATTAT [XGTACX_site1919]	9.31 ± 0.11
TTCTCATTCAAATTAGTGCATTTTTGTTATTACATT	9.81 ± 0.2
GTGCATAAATCATACACACACACATATATAAATATA [CACACA_site7188]	10.5 ± 0.65
TTGTTCTTTTGAAAGGTGCAAAAGAAAAATAATTAA	11.1 ± 0.54
AGGAGGATGCATATGGCACACATTATGAAACTGTCG [CACACA_site299]	9.11 ± 1
TTTGTTTTTTTGAGAGTGCAATATATATAAAAAGGG [GTGCAC_site9691]	11.2 ± 0.64
AAAAAAAAAATATATTGTACAATATTGTAGCTATAT [XGTACX_site7180]	7.67 ± 0.49
AATAATACATCCTTAGTGCAGAAATAAAAATTAAGC [GTGCAC_site9955]	9.76 ± 0.24
ATATGCATAAAAAGAGGTACACATAAAATATATATA [XGTACX_site5864]	8.19 ± 0.64

Sequence	gcPBM binding intensity (ln)
ATAATAAATTCTACGCGTACAAAACCATGAACATTA [XGTACX_site7505]	8.02 ± 0.38
TACTTTTTTTTTTTTTTTTTTTTTTTTTCCCTTTTT [CACACA_negctrl_site761]	7.47 ± 0.53
TGTTCTATTCTATTATTATTTACAAATTATAAATAA [GTGCAC_negctrl_site232]	7.89 ± 0.37
AGTGACACCAAAGGGGTGCAATGAAATTAAAAATAT	10.7 ± 0.24
CCCTGCCTCTCTTTGGTGCGTTGTAACCCTCGAGGA	10.3 ± 0.33
AAAATTTCTTTTTTTTGTACATATATAATAATATAT [XGTACX_site7107]	7.82 ± 0.39
TGTATTAAAAATTTGGTGCAACTTTTACATAATAAT	9.49 ± 0.18
ATATATTTAAACTACACACGCATATCTTAGAAATAA [CACACA_site1272]	7.77 ± 0.54
ATATTTTATGTAAAGGTGCAAAACAACATTAAAAAA	10.9 ± 0.47
GTTTATCACAGCCACGCACACATAATATCTGTATAT [CACACA_site5929]	8.18 ± 0.59
TATCATCTTAATATCGTGCACATTTATAGAACGAAA [GTGCAC_site9992]	11 ± 0.12
AATCAATTAATATTAGCATAAAATTTTATTATTTTG [XGTACX_negctrl_site479]	7.46 ± 0.71
TATATATATATATGTATGCACTTTAATTTTATAAGG	9.85 ± 0.26
TTTAAATTTTAATATGCACACAAAATGTTATATTAA [CACACA_site8015]	9.06 ± 0.13
AAATATTTATAAATTGCACACAAATAATAACATTAT [CACACA_site8737]	8.47 ± 0.099
TTTGAATACTGAATGGTGCAAATTGTTCTCCCCATG	10.9 ± 0.61
AAATGAATATTCATAGTGCAATATATAAATGAAAAT	11 ± 0.38
TATTTTACATCTTCTCACATTTTATCACTTTTTAAA [CACACA_negctrl_site330]	8.08 ± 0.45
CAATTTATTATATATGTGCACATATAATTTTACAAA	9.59 ± 0.24
TATATATATATGTGCACACATAATAAAAAAAAAAAT [CACACA_site3831]	10.3 ± 0.11
TTATACAGGACAATAGTGCACATAAATATATGTATA	11.2 ± 0.51
ACATATATTTTTTTTTGTACATATAAATATATATAT [XGTACX_site6491]	8.7 ± 0.39
ATATATTTATTAAGGTGTACAAAAATTATGTTGCAT [XGTACX_site7546]	8.26 ± 0.35
GAAATATAATTTATTACACACATTTTAAAAAAATTC [CACACA_site1087]	7.74 ± 0.18

Sequence	gcPBM binding intensity (ln)
TTTTCTCTAAAAAGGTGTACAACTAATAATGCACTG [XGTACX_site6074]	11.4 ± 0.31
TATATATATATATAAGTGCATATAAAAATCGTTCGT	10.3 ± 0.11
TATAAAAATATTTCTACACACATTAATATATATATA [CACACA_site1150]	8.97 ± 0.042
ATAAGAATATATAGAGTGCGTTGAAGAATTATAATA	9.89 ± 0.27
TATGTATATATTTACGCATGCTACTCTATTTTGAGA [TGCATGCA_site990]	7.64 ± 0.48
ATATTTTTTTTTTTCACACACATTTATATTGTATTA [CACACA_site5695]	8.01 ± 0.79
TTTGTGTTTATAAATTGTACAAAGGTGCAAGAAGAA [XGTACX_site2159]	11.1 ± 0.87
TATGAAGTGCACAATACACACTAATTCTATATAAAT [CACACA_site7269]	11 ± 0.71
AATATTTTTCAATTTCATGTGCATTCATTGAAGTTA [CACACA_negctrl_site1232]	8.76 ± 0.37
ACTCTCTTATATTAAACACACATATTTATAGGTATA [CACACA_site7302]	8.07 ± 0.45
ATATATATATATGAAAGTACACATCTATTTTTTCTT [XGTACX_site6059]	9.29 ± 0.18
AAATATTACATTTGTTAAATAATATGTTATACATAA [XGTACX_negctrl_site484]	7.32 ± 0.54
CAAGTATTAATTATGTGTACATATATATATATATAT [XGTACX_site5311]	9.36 ± 0.23
CACATATATATGTGTGCATGTTGTATTATATATTTA [TGCATGCA_site632]	8.69 ± 0.46
AATTTAATATAATGCACACATAAAAAAAAAAAATTC [CACACA_site1504]	11 ± 0.61
GAAACTATGTAATGCACACCAAAATAAAATTATTAA [CACACA_site1904]	10.9 ± 1
TAATTAAATATTTCAGTGCATTATTTTATGATCCAT [GTGCAC_site9456]	11.2 ± 0.76
GTCAACTTGTGATAAGTGCATATATATAATAAAATG	9.875 ± 0.078
AAAATATAATATATTGCACACAAAAAGTGAATTATT [CACACA_site8489]	10 ± 0.62
TTTTCATATTATAGTGCACACAAAAATATATATATG [CACACA_site8929]	11.5 ± 0.47
ACTTTAACCTGAACGGTGCATAAAATTTTGGCATTA	10.9 ± 0.35
